This note sets out measurements from PubChem BioAssay.

Molecules are shown by their SMILES. A number with no mark means an inactive call.

Chain of Luciferin 4-monooxygenase (Photinus pyralis) (P08659 whole entry, looked up): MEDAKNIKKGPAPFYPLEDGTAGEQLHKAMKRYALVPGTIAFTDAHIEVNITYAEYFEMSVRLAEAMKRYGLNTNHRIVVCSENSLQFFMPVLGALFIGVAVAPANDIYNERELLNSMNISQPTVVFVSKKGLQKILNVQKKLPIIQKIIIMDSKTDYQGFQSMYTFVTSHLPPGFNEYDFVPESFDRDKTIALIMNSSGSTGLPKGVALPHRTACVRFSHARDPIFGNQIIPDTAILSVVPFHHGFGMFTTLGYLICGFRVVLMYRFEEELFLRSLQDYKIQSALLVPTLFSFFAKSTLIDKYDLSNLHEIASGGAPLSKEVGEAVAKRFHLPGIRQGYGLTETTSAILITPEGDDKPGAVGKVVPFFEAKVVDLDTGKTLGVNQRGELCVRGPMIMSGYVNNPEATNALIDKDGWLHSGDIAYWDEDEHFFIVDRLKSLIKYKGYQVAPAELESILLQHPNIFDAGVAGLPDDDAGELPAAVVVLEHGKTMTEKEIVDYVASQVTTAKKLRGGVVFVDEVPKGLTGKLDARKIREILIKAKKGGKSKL

The assay concerns the target Luciferin 4-monooxygenase (Photinus pyralis) (UniProt P08659). The experiment in a line: inhibition of purified Photinus pyralis luciferase – biochemical, luminescence, purified enzyme, 2006 set, primary screen (AID 1141).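 Also: cell-free assay with purified firefly luciferase at 100 ng per well in PBS; test concentration not given here.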 Particulars: purified firefly luciferase, SteadyGlo luminescence, 30 min; higher = more signal, called active from +8 up or from −8 down.
Consider `C[C@@H]1ON(c2ccccc2)[C@H](c2ccccc2)[C@H]1C(=O)O`, for which the z-score was -0.0018.

Take `C[C@]1(C(=O)O)c2ccccc2C(=O)N(Cc2cc(F)cc(C(F)(F)F)c2)[C@H]1c1ccc(CO)cc1`: the z-score was 0.759.

With `COCCOC(=O)N1C(=O)[C@@]2(c3cc(C#CCCO)ccc31)[C@H](c1ccccc1OCCO)N1[C@H](c3ccccc3)[C@H](c3ccccc3)OC(=O)[C@H]1[C@@H]2C(N)=O`, the z-score is 0.85.

`O=C1[C@H]2C=C(I)[C@H](C[C@@H]2OCCCCCCO)[C@@]12CO2`: the z-score was 0.683.

Take `C=CCOC(=O)[C@@H]1[C@H]2C(=O)O[C@H](c3ccccc3)[C@H](c3ccccc3)N2[C@H](c2ccc(OCCOC(=O)[C@H]3C[C@H]4C(=O)N[C@@H](CCCCN(C)C)C(=O)N4[C@H]3c3ccc(O)cc3)cc2)[C@@]12C(=O)Nc1ccc(I)cc12`: the z-score is -4.54.

For `O=C(NCc1ccccc1)[C@@H]1c2ccccc2C(=O)N(Cc2cc(C(F)(F)F)cc(C(F)(F)F)c2)[C@H]1c1ccc(CO)cc1`, the z-score was 1.14.

As for `CCCC[C@H]1C[C@@H]1[C@@H]1N(C(C)=O)[C@H](c2cccc(OC)c2)CC12CC2`, the z-score was 2.15.

For `CCOC(=O)C1=CCC(c2cc3ccccc3[nH]2)N(CCN2CC(C(=O)OCC)=CCC2c2cc3ccccc3[nH]2)C1` (stereo not given), the z-score is 1.77.

In the case of `C=C(CCCC)/C(=C/C[C@H](OC(C)=O)c1cccc(OCCO)c1)c1cnc2ccccc2c1`, the z-score is -1.29.

`CCCN1C(=O)[C@@]2(c3ccc([N+](=O)[O-])cc3)CC(=O)N(CC34CC5CC(CC(C5)C3)C4)[C@@H]2c2ccc(CO)cc21`: the z-score was -0.366.
